From PubChem BioAssay
AmpC inh no detg – qHTS Inhibitors of AmpC Beta-Lactamase (assay without detergent); P00811; AmpC nitrocefin hydrolysis, absorbance 480 nm, 0.0001% Triton; Potency, µM (highest dose often 57.1 µM), without a hit: at the highest dose activity change, negative = inhibition, most hits filed as inhibitors; 330,000 tested, 0.52% active; AID 485341, 2010;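 further: plate controls were no compound for no effect and no enzyme for full effect; nearly all actives have a fitted effect of over 20% in size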
Target sequence (P00811 whole entry, looked up): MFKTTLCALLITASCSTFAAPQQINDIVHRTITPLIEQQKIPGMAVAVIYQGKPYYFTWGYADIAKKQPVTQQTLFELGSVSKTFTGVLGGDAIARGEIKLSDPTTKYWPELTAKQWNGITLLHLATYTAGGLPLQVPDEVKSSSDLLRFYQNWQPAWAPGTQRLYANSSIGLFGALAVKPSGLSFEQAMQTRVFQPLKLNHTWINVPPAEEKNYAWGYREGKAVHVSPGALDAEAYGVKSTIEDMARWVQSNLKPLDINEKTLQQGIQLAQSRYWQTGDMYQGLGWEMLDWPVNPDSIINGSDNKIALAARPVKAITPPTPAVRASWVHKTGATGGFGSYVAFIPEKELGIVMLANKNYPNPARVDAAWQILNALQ
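AmpC (5.3 nM in the dispensed reagent) in 20 mM phosphate pH 7.0 with 0.01% (detergent screen) or 0.0001% Triton X-100 was preincubated with compounds for 15 min at room temperature. Nitrocefin was then added from an 800 uM solution, and hydrolysis was followed at 480 nm.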
AmpC inh detg – qHTS Inhibitors of AmpC Beta-Lactamase (assay with detergent) | AmpC hydrolysis of nitrocefin, absorbance 480 nm, 0.01% Triton | Potency, µM (series often up to 114 µM), for inactives: at the highest dose activity change, negative = inhibition, hits mostly inhibitors | 370,000 tested, 0.041% active;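 further: 0% = no-compound wells and -100% = no-enzyme wells; nearly all actives have a fitted effect of over 25% in size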
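20 mM phosphate pH 7.0 + 0.01% (detergent screen) or 0.0001% Triton X-100; 5.3 nM AmpC reagent; cpd preinc 15 min RT; nitrocefin (800 uM stock) to start; A480 q20 s × 4 min; Activity was normalised to no-enzyme and no-compound control wells.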
FBPA Giardia inh – qHTS Assay for Inhibitors of Fructose-1,6-bisphosphate Aldolase from Giardia Lamblia; A8B2U2; purified Giardia FBPA; Potency, µM (highest dose often 59.6 µM), for inactives: top-dose activity, negative = inhibition, actives largely listed as inhibitors; 290,000 tested, 0.71% active; AID 2451, 2010; further: nearly all actives have a fitted effect of over 55% in size
Target sequence (A8B2U2 whole entry, looked up): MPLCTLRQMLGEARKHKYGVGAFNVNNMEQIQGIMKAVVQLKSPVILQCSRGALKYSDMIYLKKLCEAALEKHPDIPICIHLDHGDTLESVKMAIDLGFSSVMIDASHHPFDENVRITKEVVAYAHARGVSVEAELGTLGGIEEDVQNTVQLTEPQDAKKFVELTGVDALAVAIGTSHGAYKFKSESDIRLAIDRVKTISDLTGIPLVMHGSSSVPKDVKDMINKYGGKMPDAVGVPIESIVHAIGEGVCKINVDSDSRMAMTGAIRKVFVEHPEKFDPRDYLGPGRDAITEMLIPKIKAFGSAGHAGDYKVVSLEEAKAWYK
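Giardia FBPA (40 nM reagent) was preincubated 10 min at RT with compound (up to 57.5 uM final), then substrate plus GAPDH/TPI/NAD/arsenate coupling system with diaphorase/resazurin was added; resorufin fluorescence (525/598 nm) was read after 20 min.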
Sm TGR inh – qHTS Assay for the Inhibitors of Schistosoma Mansoni Peroxiredoxins. Potency, µM (series often up to 114 µM), without a hit: at the top dose activity change, negative = inhibition, actives largely listed as inhibitors. Schistosoma mansoni thioredoxin glutathione reductase (TGR), Q962Y6. purified TGR, DTNB reduction, TNB absorbance 405 nm. 360,000 tested, 3% active. AID 485364, 2010; further: nearly all actives have a fitted effect of over 60% in size
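TGR 20 nM + NADPH 100 uM (dispensed conc.), cpd preinc 15 min RT; start with NADPH (500 uM addition) then DTNB (15 mM addition). Kinetic TNB absorbance, 405 nm filter. Four-parameter Hill fit across titration.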
Numbers without * were called inactive; ? = inconclusive; / = no result shown; [ ] = dose if it differs, or a comment. Compounds with a hit are over-represented: about 3.6% of the library has one in this group of screens. The call rests on the fitted dose curve; in most records, active means well fitted curve in the direction sought with a large enough effect; inconclusive means small, poorly fitted or top-dose-only effect, or another doubt; inactive means no such curve, though single readings can be large; an effect the other way counts as inactive or inconclusive. Unless noted, on the % scale 0 is the no-effect control and ±100 the full control effect; potency means the concentration at half of the fitted maximal effect.

SMILES	AmpC inh no detg	AmpC inh detg	FBPA Giardia inh	Sm TGR inh
Cc1ccc(NC(=O)CC(NCC2CCCO2)C(=O)O)cc1C (configuration not stated)	-13.8%	-13.7%	-11.3%	4.5%
Oc1ccc2c3c1O[C@H]1c4[nH]c5c(c4C[C@@]4(O)[C@@H](C2)N(CC2CC2)CC[C@]314)C[C@]1(O)[C@H]2Cc3ccc(O)c4c3[C@@]1(CCN2CC1CC1)[C@@H]5O4	/	/	-14.9%	/
O=C(c1cc(-c2ccco2)on1)N1CCc2ccccc2C1	-37.0%	5.5%	-1.0%	12.6µM*
N#Cc1ccc(C(=O)OCCc2cc3ccccc3c(=O)o2)cc1	-7.8%	1.4%	/	-2.0%
C=C1C(=O)C=C2CN(C(=O)c3ccccc3)[C@@](Cc3ccc(F)cc3)(C(=O)OC)[C@@H]12	-26.9%	-22.7%	-0.1%	10µM*
CCOC(=O)[C@H]1[C@H]2COc3ccc(OC)cc3[C@H]2N2C(=O)CNC(=O)[C@@]12C	1.4%	5.1%	/	-6.9%
COc1ccc(Br)cc1CNc1ccc(O)cc1	28.2µM*	?	15.8µM*	28.2µM*
COc1ccc(S(=O)(=O)NCCCn2ccnc2)cc1Cl	-13.4%	0.8%	5.3%	-0.8%
COc1ccc2cc(C(c3nnnn3Cc3ccccc3)N3CCCCCC3)c(=O)[nH]c2c1 (configuration not stated)	5.7%	-3.2%	-6.2%	20µM*
COc1ccc(C[C@H]2c3cc(O)c(OC)cc3CC[N+]2(C)[O-])cc1O (some centres not stated)	-27.7%	1.1%	-6.1%	17.8µM*
O=C1OC2(c3ccccc31)c1cc(I)c(O)c(I)c1Oc1c2cc(I)c(O)c1I	25.1µM*	50.1µM*	15.8µM*	0.891µM*
CCN(CC)c1ccc(/C=C/C(=O)C2C(=O)C=C(C)OC2=O)cc1 (configuration not stated)	-35.2%	-10.2%	-3.5%	8.91µM*
CCCS(=O)(=O)c1nc(S(=O)(=O)c2ccc(C)cc2)c(N2CCC(C(N)=O)CC2)s1	47.8%	-9.1%	10.4%	44.7µM*
CCSc1nnc(NC(=O)[C@@H](NC(=O)c2ccc(C(C)(C)C)cc2)C(C)C)s1	-30.9%	-2.1%	9.7%	0.8%
Cc1c(NC2=C(Cl)C(=O)N(c3ccccc3)C2=O)c(=O)n(-c2ccccc2)n1C	-31.4%	-0.3%	?	?
Cc1ccc(S(=O)(=O)N2CCSC2=Nc2ccccc2)cc1	-21.8%	-11.0%	7.3%	0.1%
CC(C)(C)c1ccc(C(=O)NC(=S)Nc2sc3c(c2C#N)CCC3)cc1	6.8%	8.3%	-6.2%	-1.7%
CCOC(=O)C1CCN(CCC(=O)Nc2ccccc2OC)CC1	/	-2.5%	/	-6.0%
COc1ccc(C(=O)N/C(=C/c2ccco2)C(=O)N2CCCCCC2)cc1	-3.2%	-1.5%	-17.2%	44.7µM*
COc1ccc(OC)c(S(=O)(=O)NCC(c2ccco2)N2CCc3ccccc3C2)c1 (configuration not stated)	-13.8%	-13.6%	/	0.1%
COc1ccc(C(=O)C2CCCN(Cc3c(C)[nH]c4ccccc34)C2)c(OC)c1 (configuration not stated)	17.8%	-7.0%	-5.3%	35.5µM*
CCN(CC)c1ccc(C=C2C(=O)OC(c3ccccc3)OC2=O)cc1 (configuration not stated)	-17.6%	-14.7%	-0.3%	-27.1%
Cc1cc(C(=O)N2CCN(S(=O)(=O)c3ccccc3F)CC2)c(C)o1	-1.8%	6.3%	1.4%	?
Cc1ccc(N2CCN(C(=O)c3nn(C)c4c3CS(=O)(=O)c3ccccc3-4)CC2)c(C)c1	46.0%	2.3%	3.2%	4.0%
COc1ccc(C(Nc2cc(C)ccn2)c2ccc3ccc(C)nc3c2O)cc1 (configuration not stated)	-5.4%	-2.0%	2.6%	0.398µM*
SMILES	AmpC inh no detg	AmpC inh detg	FBPA Giardia inh	Sm TGR inh
Cc1csc(C(=O)O)c1-n1cccc1	0.282µM*	4.2%	-3.3%	5.1%
Cc1ccc(C(CNS(=O)(=O)c2ccc(F)cc2C)N2CCN(C)CC2)cc1 (configuration not stated)	91.2%	-12.5%	/	-17.7%
CCc1nn(C(CC)C(=O)NCc2cccc(OC)c2)c(=O)c2cc3occc3n12 (configuration not stated)	-4.2%	-12.8%	-2.4%	?
CC(=O)NC(=O)NC1OC(=O)C(Cl)=C1Cl (configuration not stated)	-8.9%	?	-6.2%	3.55µM*
CCOc1cccc(N2C(=O)CC(n3cnc4ccccc43)C2=O)c1 (configuration not stated)	-12.5%	?	-2.4%	?
CS(=O)(=O)c1ccc(C(=O)Nc2nc(-c3ccco3)c(-c3ccco3)s2)cc1	-41.5%	0.0%	/	3.55µM*
Cc1ccc(CNS(=O)(=O)c2c(C)[nH]c(C)c2C(=O)N2CCCCC2)o1	-2.4%	-0.4%	8.9%	44.7µM*
Cc1ccc(Cn2c(C)c3cnn(CC(=O)N4CCN(c5cc(C)ccc5C)CC4)c(=O)c3c2C)cc1	/	7.4%	/	-1.3%
CCCc1cc(C(=O)Nc2ccccc2SC)no1	39.8µM*	6.0%	-0.1%	9.1%
CCCNC(=O)COC(=O)/C=C/c1ccc(C)o1	-11.5%[11.4 µM]	?	0.6%	39.8µM*
CN(C)S(=O)(=O)c1cccc(NC(=S)NCCCn2ccnc2)c1	-33.6%	-1.9%	0.4%	50.1µM*
O=C1/C(=C/c2ccncc2)CCC/C1=C\c1ccncc1	-25.0%	?	3.7%	11.2µM*
CCCCN(C(=O)CCC(=O)O)C1CC(=O)N(c2ccc(OCCC)cc2)C1=O (configuration not stated)	-7.3%	-10.9%	1.4%	-14.0%
CN(CC1CCOCC1)C(=O)CC1C(=O)NCCN1Cc1cccc(Oc2ccccc2)c1 (configuration not stated)	155.6%	-3.4%	-24.2%	39.8µM*
Cn1c(COc2ccccc2)nnc1SCCSc1nnc(COc2ccccc2)n1C	-12.3%	?	3.2%	-2.1%
COc1ccc2c(c1)NC(c1ccc(N(C)C)cc1)c1cccn1-2 (configuration not stated)	75.0%	17.1%	?	50.1µM*
CN(C)CCCN1C(=O)C2CCc3[nH]c4ccccc4c3C2C1=O (configuration not stated)	3.7%	0.8%	-7.2%	0.0%
COC(=O)c1ccccc1NC(=O)Cn1c(CCC(=O)O)ccc1-c1cccs1	-13.3%	-0.9%	10.0%	50.1µM*
CCC(C)NC(=O)CS(=O)Cc1nc(-c2ccccc2C)oc1C (configuration not stated)	11.9%	?	1.7%	8.91µM*
C#CCOCCOCCOCCNc1nc(N2CCN(C(=O)CCCCCCCCCCNC(=O)[C@@H](CCSC)n3cc(CCO)nn3)CC2)nc(N2CCN(C(=O)CCCCCCCCCCNC(=O)[C@H](CCCN=C(N)N)n3cc(C[C@@H](C)CC)nn3)CC2)n1	266.0%	2.6%	/	5.01µM*
O=C(NCCNC(=O)c1ccco1)c1ccc(Cl)c(Cl)c1	0.3%	?	4.2%	?
O=S1OCCN1c1ccccc1 (configuration not stated)	-16.0%	?	-4.5%	-11.9%
COC(=O)/C(=C/c1ccco1)NC(=O)c1ccccc1	-25.4%	5.1%	-5.2%	-4.9%
Cc1ccc(-c2nn(CCC#N)cc2C=C(C#N)C#N)cc1	-18.8%	-9.9%	?	8.91µM*
CCOC(=O)Cn1c(=O)oc2cc(S(=O)(=O)N3CCN(c4cc(C)ccc4C)CC3)ccc21	/	-6.1%	/	-1.0%
COc1cc(Cl)c(C)cc1NC(=O)c1nn(C)c2c1CSc1ccccc1-2	/	9.9%	/	6.1%
CN(C)C/C(Cl)=C(\Cl)c1ccccc1	-5.9%	?	-6.7%	20µM*
